Source: PubChem
This is a sample that favours compounds with a hit; in the whole collection about 21% have one here.
NS1 function inh: blocks influenza NS1 protein function. Potency, µM (series often up to 46.1 µM), for the others: at the top dose activity, positive = more growth. hit rate 0.4% among 270,000; calls by dose curve; further: potency means the concentration at half of the fitted maximal effect; actives are rising curves; nearly all actives have a fitted effect of over 50% in size
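S. cerevisiae expressing influenza A NS1, grown in glucose, washed, then diluted 1:100 into pH 6.0 -URA galactose medium with 23 nl compound. Growth recovery read as OD600; NS1-free strain serves as control.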
Pf growth 96h: P. falciparum growth inhibition at 96 hours | P. falciparum luciferase reporter growth, 96 h | Potency, µM (titrated, usually from 28.7 µM), inactives show at the top dose activity change, negative = inhibition, hits mostly inhibitors | hit rate 6.9% among 320,000 | AID 504834; further: potency means the concentration at half of the fitted maximal effect; on the % scale 0 is the no-effect control and ±100 the full control effect
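Cell-based qHTS: luciferase-tagged P. falciparum in erythrocytes (2% hematocrit, 0.05% parasitemia final) incubated with compounds for 96 hours, 37 C, 5% CO2; luciferase detection reagent then added and luminescence measured.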
Pf growth 48h: P. falciparum growth inhibition at 48 hours (one generation) | P. falciparum luciferase growth in erythrocytes, 48 h | Potency, µM (top dose mostly 28.7 µM), without a hit: at the top dose activity change, negative = inhibition, actives largely listed as inhibitors | hit rate 5.9% among 310,000 | AID 504832; further: potency means the concentration at half of the fitted maximal effect; on the % scale 0 is the no-effect control and ±100 the full control effect
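Erythrocytes infected with P. falciparum carrying an integrated firefly luciferase reporter (2% hematocrit, 0.1% parasitemia final) were exposed to compounds in RPMI 1640 with 0.5% Albumax at 37 C, 5% CO2. Growth inhibition was scored as reduced luminescence.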
Shiga toxin inh: Shiga toxin inhibition; hit rate 9.2% among 290,000; Vero cells, Shiga toxin protein synthesis inhibition reporter; inhibition, % at 38.7 µM; in the data active means inhibition mostly above about 28%, no sharp cut-off; inactive means mostly below about 43%; further: 0% is about no effect
Cycloheximide cs: counter-screen for Shiga toxin inhibitors: cycloheximide protein synthesis inhibition; cell reporter, cycloheximide protein synthesis inhibition counterscreen; max response, %; hit rate 12% among 300,000; AID 2314; in the data active means max response mostly above about 13%, no sharp cut-off; inactive means mostly below about 14%; further: read at 38.3 µM for the half of the compounds with a filed dose; 0% is about no effect
Starred values were filed as active, the others as inactive; ? = inconclusive; . = not tested or not shown; + = active, no number. Unless noted, the call rests on the fitted dose curve; in most records, active means well fitted inhibition curve with a large enough effect; inconclusive means small, poorly fitted or top-dose-only effect, or another doubt; inactive means no such curve, though single readings can be large or run the other way.

SMILES | NS1 function inh | Pf growth 96h | Pf growth 48h | Shiga toxin inh | Cycloheximide cs
CCn1cc(CNC(=O)c2c(-c3c(Cl)cccc3Cl)noc2C)c(C)n1 | 1% | -5% | -8% | 14 | -2
COc1ccc2nc(NC(=O)c3ccc(-n4nc(C)cc4C)cc3)sc2c1 | -4% | 20% | ? | -16 | -3
N=c1c2c(-c3ccccc3)c(-c3ccccc3)n(Cc3ccccc3)c2ncn1CCO | -4% | ? | 4.1µM* | -8 | -10
CCOC(=O)c1c(C)[nH]c(C(=O)OCC(=O)Nc2cc(Cl)ccc2OC)c1C | 14% | 21% | -3% | -2 | -4
CC(C)OC(=O)CSc1nc(N)c(C#N)c(-c2cccs2)c1C#N | 5% | 31% | ? | 12 | -2
Cc1ccc(NC2CCCN(C(=O)c3ccnc(Cl)c3)C2)cc1C (stereo unspecified) | 0% | 118% | 2% | 18 | -4
CC(=O)Nc1ccc(N2CCCC2)cc1 | 4% | . | ? | -12 | -1
Cc1cccc(NC(=O)[C@@H]2CCCN2C(=O)OC(C)(C)C)c1 | 1% | 17% | 37% | -1 | -1
C#CCOCCOCCOCCNc1nc(N2CCN(C(=O)[C@H]([C@@H](C)O)n3cc(CCCCN)nn3)CC2)nc(N2CCN(C(=O)[C@H]([C@@H](C)CC)n3cc(CCCCN)nn3)CC2)n1 | . | 68% | 7% | . | .
Cc1ccc(S(=O)(=O)/N=C(/NC(=S)Nc2ccccc2)c2ccccc2)cc1 | -1% | 417% | . | 73* | 30*
COCCCNC(=S)N/N=C/c1ccc(O)cc1 | 0% | 0% | 42% | 15 | 0
COc1cc(N(C(=O)Cc2cccs2)C(C(=O)NC2CCCCC2)c2cccc(OC)c2OC)ccc1-n1cnnn1 (stereo unspecified) | 13% | -25% | 10µM* | -15 | -1
CCn1c(-c2ccc(-c3ccccc3)cc2)c[nH]c1=S | 14% | 4.7µM* | . | 11 | 8
O=c1cc(CN2CCN(Cc3ccccc3)CC2)c2cc(O)ccc2o1 | 1% | ? | -24% | 14 | 1
CCN(CC)P(=O)(Nc1cccc(C(F)(F)F)c1)c1ccc(N(C)C)cc1NC(=O)c1ccco1 (stereo unspecified) | 24% | 1.9µM* | 2.1µM* | 12 | 4
N=C1CCCN1CC(=O)c1ccc(Br)cc1 | 2% | 46% | 54% | + | 46*
Cn1c(=O)c2c(SCC(=O)Nc3ccccc3F)nc(-c3ccccc3F)nc2n(C)c1=O | 2% | -1% | 9% | -5 | -4
Cc1sc(N2C(=O)C3C(C2=O)[C@H]2C=C[C@@H]3C2)c(C#N)c1C (stereo partly specified) | -2% | 6% | -1% | 44 | -1
O=C(OCc1ccccc1)N1CCOCCN(C(=O)OCc2ccccc2)CCOCC1 | 3% | 0% | ? | 1 | -2
COc1cccc(NC(=O)COc2cccc3c2CCNC3=O)c1 | . | ? | -4% | . | .
Cc1ccc(/C=C2\SC(=S)N(CCCC(=O)Nc3ccc(O)cc3)C2=O)cc1 | -2% | 6% | ? | 39* | 18*
Cn1c(CCNC(=O)c2ccco2)nc2cc(NC(=O)c3ccccc3Cl)ccc21 | -3% | 47% | -17% | 60 | 11
Cc1nc(NC(=O)c2ccccc2)sc1-c1csc(Nc2ccc(F)cc2)n1 | ? | 3.7µM* | ? | 22 | 10
COc1cc(CN2CCN(Cc3ccco3)CC2)cc(OC)c1 | -1% | 2.1µM* | 25% | -4 | 1
CN(C)CCCNc1cc(C(C)(C)C)nc2c(-c3ccccc3)cnn12 | -2% | ? | 32% | 61* | 47*
SMILES | NS1 function inh | Pf growth 96h | Pf growth 48h | Shiga toxin inh | Cycloheximide cs
Cn1cc(SCC(=O)Nc2nccs2)c2ccccc21 | -16% | 70% | 62% | 83* | 40*
O=C(c1ccco1)c1cn(CC(=O)N2CCCc3ccccc32)c2ccccc12 | -67% | -8% | ? | 16 | 24*
COc1cc(/C=C/C(=O)Nc2cccc(S(=O)(=O)NC3=NCCCCC3)c2)ccc1OCC#N | . | ? | 10µM* | . | .
Cn1nc(C(=O)Nc2cc(Cl)ccc2N2CCCC2)c2ccccc2c1=O | . | 13µM* | 12µM* | . | .
CCCCCN1N=C(C)CC1=O | . | 177% | 16% | -1 | 2
O=C(CSc1nnc(NC(=O)C2CC2)s1)Nc1cccc(F)c1 | -1% | 2.9µM* | -4% | 16 | 21*
Cc1cc(C)n(-c2ccc(C(=O)NC(C)C)cc2)n1 | 2% | 4% | 4% | 5 | -1
COC(=O)c1cc(-c2ccccc2)sc1NC(=O)CN1C(=O)c2ccccc2C1=O | 24% | 0% | 5% | -8 | -2
